In PubChem BioAssay AID1159580 (chemical genetic matrix, 2015):
Out of some 5,500 compounds screened, about 2,000 (36%) were called active. Not shown: some 18% with an inconclusive outcome. No stated cut-off is given here; in the data, active means normalized growth mostly below about 0.91 (no sharp cut-off); inconclusive means no clear call, values can overlap the other calls; inactive means mostly above about 0.92. The list shows a part of the results.

Test: chemical genetic growth profiling, strain panel (AID 1159580);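 further: tested at 20 µM; growth read once vehicle control cultures reached saturation at 30 °C; 1 = growth at the plate median or of vehicle wells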
Settings: growth OD
[1] = S. cerevisiae deletion strains, locus YAL013W, strain DEP1, stronger effect = lower value
[2] = S. cerevisiae deletion strains, locus YJR075W, strain HOC1, stronger effect = lower value
[3] = S. cerevisiae deletion strains, locus YNL153C, strain GIM3, stronger effect = lower value

Measured: normalized growth

Cc1cccc(Nc2ccncc2S(=O)(=O)NC(=O)NC(C)C)c1
inactive: [1] 1.01 | S. cerevisiae deletion strains, locus YBR021W, strain FUR4, stronger effect = lower value 1.02 | S. cerevisiae deletion strains, locus YBR229C, strain ROT2, stronger effect = lower value 1.01 | S. cerevisiae deletion strains, locus YCL029C, strain bik1, stronger effect = lower value 1.02 | S. cerevisiae deletion strains, locus YDL035C, strain GPR1, stronger effect = lower value 1.02 | S. cerevisiae deletion strains, locus YDL074C, strain BRE1, stronger effect = lower value 1.01 | S. cerevisiae deletion strains, locus YDL101C, strain DUN1, stronger effect = lower value 1.02 | S. cerevisiae deletion strains, locus YDL134C, strain PPH21, stronger effect = lower value 1 | S. cerevisiae deletion strains, locus YDL185W, strain tfp1, stronger effect = lower value 1.02 | S. cerevisiae deletion strains, locus YDL192W, strain arf1, stronger effect = lower value 1.03 | S. cerevisiae deletion strains, locus YDR101C, strain arx1, stronger effect = lower value 1.02 | S. cerevisiae deletion strains, locus YDR150W, strain NUM1, stronger effect = lower value 1.02 | S. cerevisiae deletion strains, locus YDR162C, strain NBP2, stronger effect = lower value 1.01 | S. cerevisiae deletion strains, locus YDR318W, strain mcm21, stronger effect = lower value 1.03 | S. cerevisiae deletion strains, locus YDR388W, stronger effect = lower value 1.02 | S. cerevisiae deletion strains, locus YDR502C, strain sam2, stronger effect = lower value 1.02 | S. cerevisiae deletion strains, locus YEL061C, strain CIN8, stronger effect = lower value 1.01 | S. cerevisiae deletion strains, locus YER110C, stronger effect = lower value 1.03 | S. cerevisiae deletion strains, locus YER155C, strain BEM2, stronger effect = lower value 0.999 | S. cerevisiae deletion strains, locus YER167W, strain BCK2, stronger effect = lower value 1.01 | S. cerevisiae deletion strains, locus YGL078C, strain dbp3, stronger effect = lower value 1.02 | S. cerevisiae deletion strains, locus YGL086W, strain mad1, stronger effect = lower value 1.02 | S. cerevisiae deletion strains, locus YGL248W, strain PDE1, stronger effect = lower value 1.01 | S. cerevisiae deletion strains, locus YGR078C, strain PAC10, stronger effect = lower value 1.05 | S. cerevisiae deletion strains, locus YGR135W, strain pre9, stronger effect = lower value 1.01 | S. cerevisiae deletion strains, locus YGR229C, strain SMI1, stronger effect = lower value 1.04 | S. cerevisiae deletion strains, locus YGR252W, strain gcn5, stronger effect = lower value 1.08 | S. cerevisiae deletion strains, locus YHR030C, strain SLT2, stronger effect = lower value 1.01 | S. cerevisiae deletion strains, locus YHR079C, strain IRE1 (second series), stronger effect = lower value 1.01 | S. cerevisiae deletion strains, locus YHR094C, strain hxt1, stronger effect = lower value 1.02 | S. cerevisiae deletion strains, locus YHR129C, strain ARP1, stronger effect = lower value 1 | S. cerevisiae deletion strains, locus YHR200W, strain rpn10, stronger effect = lower value 1.03 | S. cerevisiae deletion strains, locus YIL066C, strain RNR3, stronger effect = lower value 1.04 | S. cerevisiae deletion strains, locus YIL125W, strain kgd1, stronger effect = lower value 1.01 | S. cerevisiae deletion strains, locus YIR030C, strain dcg1, stronger effect = lower value 1.02 | S. cerevisiae deletion strains, locus YJL095W, strain BCK1, stronger effect = lower value 1.02 | S. cerevisiae deletion strains, locus YJL134W, strain LCB3, stronger effect = lower value 1.01 | S. cerevisiae deletion strains, locus YJL168C, strain set2, stronger effect = lower value 1.02 | S. cerevisiae deletion strains, locus YJL187C, strain SWE1 (second series), stronger effect = lower value 1.02 | S. cerevisiae deletion strains, locus YJR043C, strain POL32, stronger effect = lower value 1.04 | [2] 1.01 | S. cerevisiae deletion strains, locus YKL009W, strain mrt4, stronger effect = lower value 1.01 | S. cerevisiae deletion strains, locus YKL068W, stronger effect = lower value 1.01 | S. cerevisiae deletion strains, locus YKL085W, strain MDH1 (second series), stronger effect = lower value 0.986 | S. cerevisiae deletion strains, locus YKL085W, strain MDH1, stronger effect = lower value 0.986 | S. cerevisiae deletion strains, locus YKL190W, strain CNB1, stronger effect = lower value 1.03 | S. cerevisiae deletion strains, locus YKR001C, strain vps1, stronger effect = lower value 1.03 | S. cerevisiae deletion strains, locus YLR039C, strain RIC1, stronger effect = lower value 1.04 | S. cerevisiae deletion strains, locus YLR058C, strain SHM2, stronger effect = lower value 1.01 | S. cerevisiae deletion strains, locus YLR102C, strain apc9, stronger effect = lower value 1.02 | S. cerevisiae deletion strains, locus YLR262C, strain YPT6, stronger effect = lower value 1.03 | S. cerevisiae deletion strains, locus YLR268W, strain sec22, stronger effect = lower value 1.02 | S. cerevisiae deletion strains, locus YLR330W, strain CHS5, stronger effect = lower value 1.01 | S. cerevisiae deletion strains, locus YLR342W, strain FKS1 (second series), stronger effect = lower value 1.06 | S. cerevisiae deletion strains, locus YLR371W, strain rom2, stronger effect = lower value 1.03 | S. cerevisiae deletion strains, locus YLR418C, strain cdc73, stronger effect = lower value 1.01 | S. cerevisiae deletion strains, locus YML016C, strain PPZ1, stronger effect = lower value 1.01 | S. cerevisiae deletion strains, locus YML032C, strain rad52, stronger effect = lower value 1.03 | S. cerevisiae deletion strains, locus YML124C, strain tub3, stronger effect = lower value 1.02 | S. cerevisiae deletion strains, locus YMR078C, strain ctf18, stronger effect = lower value 1.03 | S. cerevisiae deletion strains, locus YMR223W, strain ubp8, stronger effect = lower value 1.03 | S. cerevisiae deletion strains, locus YMR263W, strain SAP30, stronger effect = lower value 1.02 | S. cerevisiae deletion strains, locus YMR307W, strain GAS1, stronger effect = lower value 1.05 | S. cerevisiae deletion strains, locus YNL067W, strain RPL9B, stronger effect = lower value 1.01 | S. cerevisiae deletion strains, locus YNL128W, strain TEP1, stronger effect = lower value 1.02 | [3] 1 | S. cerevisiae deletion strains, locus YNL233W, strain BNI4, stronger effect = lower value 1 | S. cerevisiae deletion strains, locus YNL250W, strain rad50, stronger effect = lower value 1.02 | S. cerevisiae deletion strains, locus YNL271C, strain bni1, stronger effect = lower value 1.02 | S. cerevisiae deletion strains, locus YNL298W, strain CLA4, stronger effect = lower value 1.02 | S. cerevisiae deletion strains, locus YNL307C, strain MCK1, stronger effect = lower value 1.03 | S. cerevisiae deletion strains, locus YNL322C, strain KRE1, stronger effect = lower value 1.02 | S. cerevisiae deletion strains, locus YNR052C, strain pop2, stronger effect = lower value 1.03 | S. cerevisiae deletion strains, locus YOL006C, strain TOP1, stronger effect = lower value 1 | S. cerevisiae deletion strains, locus YOL012C, strain htz1 0.913 | S. cerevisiae deletion strains, locus YOL147C, strain pex11, stronger effect = lower value 1.02 | S. cerevisiae deletion strains, locus YOR061W, strain CKA2, stronger effect = lower value 1.01 | S. cerevisiae deletion strains, locus YOR069W, strain VPS5, stronger effect = lower value 1 | S. cerevisiae deletion strains, locus YOR136W, strain idh2, stronger effect = lower value 1.03 | S. cerevisiae deletion strains, locus YOR144C, strain elg1, stronger effect = lower value 1.03 | S. cerevisiae deletion strains, locus YOR184W, strain ser1, stronger effect = lower value 1.03 | S. cerevisiae deletion strains, locus YOR316C, strain cot1, stronger effect = lower value 1.02 | S. cerevisiae deletion strains, locus YPL055C, strain LGE1, stronger effect = lower value 1.04 | S. cerevisiae deletion strains, locus YPL241C, strain CIN2, stronger effect = lower value 1.03 | S. cerevisiae deletion strains, locus YPR119W, strain clb2, stronger effect = lower value 1.02 | S. cerevisiae deletion strains, locus YPR141C, strain kar3, stronger effect = lower value 1.02 | S. cerevisiae deletion strains, locus YPR163C, strain tif3, stronger effect = lower value 1.03 | S. cerevisiae deletion strains, locus YPR167C, strain met16, stronger effect = lower value 1.01 | S. cerevisiae deletion strains, strain wtn01, stronger effect = lower value 1 | S. cerevisiae strains, strain wild type, stronger effect = lower value 1.04

CC(=O)OCC1=C(C(=O)O)N2C(=O)C(NC(=O)Cc3cccs3)C2SC1 (stereo not given)
inactive: [1] 1.01 | S. cerevisiae deletion strains, locus YAL040C, strain CLN3, stronger effect = lower value 0.993 | S. cerevisiae deletion strains, locus YDR363W, strain ESC2, stronger effect = lower value 1 | S. cerevisiae deletion strains, locus YER002W, strain NOP16, stronger effect = lower value 1.03 | [2] 0.995 | [3] 1.03 | S. cerevisiae deletion strains, locus YNL175C, strain NOP13, stronger effect = lower value 1.01 | S. cerevisiae deletion strains, locus YNL197C, strain WHI3, stronger effect = lower value 1.05 | S. cerevisiae deletion strains, locus YNL224C, strain SQS1, stronger effect = lower value 1.03 | S. cerevisiae deletion strains, locus YOR083W, strain WHI5 (second series), stronger effect = lower value 1.05
